The record followed here is PubChem BioAssay AID463173 (ICCB-Longwood Screening Facility, Harvard Medical School, 2010).

Screen size: about 52,000 compounds; about 4,300 (8.3%) were called active. Cut-off read from the data, not from the text of the source: active = survival mostly below about 52% (no sharp cut-off); inactive = mostly above about 56%. The list comes from a sample in which actives are over-represented; it also holds similar structures and randomly drawn compounds.

The test system of the assay is DeltatarO mutant. The experiment in a line: growth inhibition of S. aureus wild type versus tarO mutant, primary screen, teichoic acid synthesis inhibitors, RN4220, OD600 (AID 463173). The conditions noted are these: OD600, 18 h, stronger effect = lower value, screened at 18.75 µg/mL (by protocol).
As for `COc1ccccc1CNC(=O)c1cc(S(=O)(=O)N2CCCC(C)C2)cn1C` (centres undefined), the survival is 93% (inactive).
For the compound `COC(=O)c1c(C)sc(-c2c(-c3ccc(F)cc3)[nH]c3[nH]c(=O)[nH]c(=O)c23)c1O`, the survival is 116% (inactive).
As for `Cc1ccc2nc(-c3ccc(Cl)cc3)cc(C(=O)OCC(=O)c3ccccc3)c2c1`, the survival was 58% (inactive).
Consider `Cc1cccc(N2CCN(C(=O)c3cnn(-c4ccc(F)cc4F)c3C3CCN(C(=O)OC(C)(C)C)CC3)CC2)c1C`, for which the survival was 82% (inactive).
For `COc1ccc(C2C=C(c3ccccc3)Nc3nc(NC(=O)/C=C/c4ccc(Cl)cc4)nn32)cc1` (centres undefined), the survival is 53% (inactive).
Turning to `CCOc1ccccc1NC(=O)CSc1nc2c(oc3ccccc32)c(=O)n1-c1ccc(C)c(C)c1`, the survival is 88% (inactive).
Consider `O=C(Nc1ccccc1)c1ccc(Cl)c(S(=O)(=O)Nc2ccccc2)c1`, for which the survival was 43% (active).
In the case of `COc1cccc(/C=C/c2nc(C#N)c(NCCc3ccccc3)o2)c1` it was 90% (inactive); in that of `CC(=O)Nc1ccc(NS(=O)(=O)c2c(C)nc3sccn3c2=O)cc1`, 61% (inactive); in that of `Cn1cnc(S(=O)(=O)N2CCC(C(=O)NCc3ccc(Cl)cc3)CC2)c1`, 101% (inactive).
The same measure for `CCOc1ccc(-c2ncccc2O)cc1`: 105% (inactive); for `Cc1cc(NC(=O)Cc2ccccc2)cc(-c2nc3ccccc3o2)c1O`: 79% (inactive).
In the case of `COc1ccc(CNC(=O)CC(c2ccc(OC)c(OC)c2)N2Cc3ccccc3C2=O)cc1` (centres undefined), the survival is 87% (inactive).
In the case of `CCN(CC)c1nn2c(=O)c(C(=O)NCCc3cccc(C)c3)cnc2s1` it was 73% (inactive).
With `CCCSc1oc(-c2ccco2)nc1S(=O)(=O)c1ccc(Br)cc1`, the survival was 55% (inactive).
Regarding `CC(=O)Nc1cccc(-c2nc3ccccc3o2)c1`, the survival is 107% (inactive).
As to `Cc1ccc(C)c(N2CCN(C(=O)C3CCCN(S(=O)(=O)c4cccc5nonc45)C3)CC2)c1` (centres undefined), the survival was 76% (inactive).
Consider `O=C(NC1CC(=O)N(c2ccc(Cl)cc2)C1)c1cc2ccccc2o1` (centres undefined), for which the survival is 52% (active).
For the compound `CCOc1ccc(-c2nonc2NC(=O)c2oc3cc(C)ccc3c2C)cc1OCC`, the survival is 87% (inactive).
On to `Nc1nc(Nc2ccccc2F)sc1C(=O)c1ccc(Cl)cc1`, for which the survival was 2% (active).
In the case of `CCOC(=O)c1c(NC(=O)c2cc3ccccc3c(=O)o2)sc2c1CCC(C)C2` (centres undefined) it was 129% (inactive); in that of `O=C(NCc1ccccc1)c1cccn1-c1nnc(N2CCCC2)s1`, 55% (inactive); in that of `Cc1ccc(N2CCN(C(=O)NCc3noc4ccc(C)cc34)CC2)c(C)c1`, 54% (inactive).
With `Cc1ccc(S(=O)(=O)Nc2cc3c(cc2NCc2ccccc2)n(C)c(=O)n3C)cc1`, the survival was 73% (inactive).
Consider `O=C(Nc1ccc(F)cc1F)N1CCc2c(sc3c2CCCC3)C1c1ccc(F)cc1` (centres undefined), for which the survival is 93% (inactive).
As for `CC(C)c1ccccc1NC(=O)CN1C(=O)c2cccc3cccc1c23`, the survival is 40% (active).
Consider `CCCNC(=O)c1c(O)c2ccccc2n(C)c1=O`, for which the survival is 93% (inactive).
In the case of `COc1ccc(-c2ccc(CNCCCSc3nnnn3C)o2)cc1Cl` it was 79% (inactive); in that of `CCOC(=O)c1ccc(-n2c(CCC(=O)O)ccc2-c2ccccc2)cc1O`, 43% (active).
For `COc1ccc(Cl)cc1NS(=O)(=O)c1cc(Br)cc2c1N(C(=O)C1CC1)CC2`, the survival was 55% (active).
Consider `CC(=O)Nc1ccc(S(=O)(=O)NC2(C(F)(F)F)C(=O)Nc3c2c(=O)[nH]c(=O)n3-c2cccc(Cl)c2)cc1` (centres undefined), for which the survival was 84% (inactive).
On to `CCOc1ccc(NC(=O)C2CC(=O)NC(=Nc3ccc(Cl)c(Cl)c3)S2)cc1` (centres undefined), for which the survival was 72% (inactive).
The same measure for `CC(=O)N1CCc2c(sc(NC(=O)CSc3ccccc3)c2-c2nc3ccccc3s2)C1`: 109% (inactive).
`Cn1nc(C(=O)N2CCN(c3cccc(Cl)c3)CC2)c2c1-c1ccccc1S(=O)(=O)C2`: the survival is 37% (active).
`CCOc1ccccc1NC(=O)Cc1noc2ccc(C)cc12`: the survival is 48% (inactive).
As for `Cc1cc(C)cc(OCC(=O)NCC2(N3CCOCC3)CCCCC2)c1`, the survival is 91% (inactive).
The same measure for `CN1CCN(c2ccc(-c3nc(-c4ccccc4)no3)cc2[N+](=O)[O-])CC1`: 41% (active); for `CCCCn1c(CNC(=O)C23CC4CC(CC(C4)C2)C3)nnc1SCC(=O)Nc1ccc(C)cc1`: 36% (active); for `O=C(Nc1ccccc1F)c1nc(SCc2ccccc2F)ncc1Cl`: 73% (inactive).
For `COc1ccc(CCNS(=O)(=O)c2ccc(N3CCCCS3(=O)=O)cc2)cc1OC`, the survival was 69% (inactive).
For `CCOc1ccccc1NC(=O)C1CCCN1S(=O)(=O)c1ccc2nc(-c3ccccc3)[nH]c2c1` (centres undefined), the survival is 50% (inactive).
For the compound `CCC(C(=O)Nc1cc(C)ccc1OC)n1nnc(C(=O)OC)c1C(=O)OC` (centres undefined), the survival is 94% (inactive).
As to `Cc1ccc(CNS(=O)(=O)c2ccc(-c3cnc(C4CC4)o3)cc2)cc1`, the survival was 76% (inactive).
In the case of `COc1ccc(Br)cc1CNC(=O)CCSCc1ccc(Cl)cc1` it was 73% (inactive); in that of `CCc1ccc(CNC(=O)CN(c2ccc(C)cc2)S(=O)(=O)N(C)C)cc1`, 76% (inactive).
For `COC(=O)CN(C#N)c1nc(C)cc(C)n1`, the survival was 94% (inactive).
Take `CC(=O)Nc1ccc(S(=O)(=O)Nc2cccc(-c3ccc(N4CCCCCC4)nn3)c2)cc1`: the survival was 83% (inactive).
`CCC(=O)N1c2ccccc2CC1C(=O)NCCN1CCN(c2cc(Cl)ccc2C)CC1` (centres undefined): the survival was 52% (active).
Take `COc1ccc(CNC(=O)c2cc(=O)c3cc(C)ccc3o2)cc1`: the survival is 45% (active).
In the case of `CCOc1ccc(NC(=O)C(C)n2c(=O)cc(C)c3c(C)nn(-c4ccccc4)c32)cc1` (centres undefined) it was 83% (inactive); in that of `S=c1nc(Cc2cccs2)[nH]c2ccccc12`, 100% (inactive).
Take `CCN(c1cccc(C)c1)S(=O)(=O)c1nnc(NC(=O)c2cccs2)s1`: the survival was 21% (active).
Consider `Cc1ccc(CN(Cc2ccco2)c2cnc(S(C)(=O)=O)nc2C(=O)Nc2ccccc2Br)o1`, for which the survival was 44% (inactive).
As to `COC(=O)c1ccccc1NC(=O)Cn1c(=O)n(CCC(=O)NCc2ccccc2OC)c(=O)c2ccccc21`, the survival was 82% (inactive).
The same measure for `CCOC(=O)c1[nH]c2ccccc2c1NC(=O)c1cc(OC)cc(OC)c1`: 48% (active); for `CCc1ccc(NC(=O)c2ccc(CN3CC(=O)N4CCCCC4C3=O)cc2)cc1` (centres undefined): 66% (inactive); for `CCCCNC(=O)C1CCN(S(=O)(=O)c2ccc3c(ccn3CC)c2)CC1`: 99% (inactive).
Consider `COc1ccc(NC(=O)Cn2cnc3sc(C)c(S(=O)(=O)N4CCN(C)CC4)c3c2=O)cc1OC`, for which the survival is 167% (inactive).
For `Cc1ccccc1Nc1c(-c2ccc(N3CCOCC3)cc2)nc2ccccn12`, the survival was 41% (active).
On to `Cc1ccc(NCc2ccccc2-c2nnc(-c3ccccc3Cl)o2)c(C)c1`, for which the survival was 83% (inactive).
In the case of `CCC(Oc1ccccc1)C(=O)Nc1nnc(S(=O)(=O)N2CCCC2)s1` (centres undefined) it was 103% (inactive); in that of `O=C(Cn1ncc2c(=O)oc3ccccc3c21)N1CCN(c2ccc(Cl)cc2)CC1`, 93% (inactive); in that of `Cc1ccc(-n2ncc(C(=O)NCCN3CCc4ccccc4C3)c2C2CCN(C(=O)OC(C)(C)C)CC2)cc1C`, 99% (inactive).
The same measure for `COc1ccc(Cl)cc1C(=O)N1CCCC1`: 100% (inactive); for `Cc1cc(C)c2sc(N(Cc3cccnc3)C(=O)CCOc3ccccc3)nc2c1`: 115% (inactive).
Regarding `Cc1ccc(-n2ncc3c(=O)n(Cc4cccc(C(F)(F)F)c4)cnc32)cc1C`, the survival is 93% (inactive).
Consider `Cc1ccc(Cl)cc1N1CCN(c2nc3ccccc3c3nc(-c4cccnc4)nn23)CC1`, for which the survival is 114% (inactive).
The same measure for `Cc1oc(-c2ccc(Cl)cc2)nc1CN1CCCC(C(=O)NCc2ccccc2)C1` (centres undefined): 93% (inactive).
For `Cc1ccc(C)c(N2CCN(C(=O)c3cc4cc5ccc(C)cc5nc4s3)CC2)c1`, the survival was 95% (inactive).
As to `CC(C)Sc1ncc(Cl)c(C(=O)Nc2c(C(=O)Nc3ccccc3)oc3ccccc23)n1`, the survival is 61% (inactive).
In the case of `Cc1ccc(CNC(=O)c2ccc(N3Cc4ccccc4Oc4ncccc43)s2)cc1` it was 81% (inactive); in that of `CC(=O)CSc1nnc2cc(C)c3cc(C)cc(C)c3n12`, 106% (inactive); in that of `COc1ccc(-c2cnnn2-c2ccc(NC(=O)c3ccccc3OC)cc2)cc1`, 107% (inactive).
Consider `COC(=O)c1ccc(NC(=O)C2(S(=O)(=O)c3ccc(C)cc3)CC2)cc1`, for which the survival was 134% (inactive).
The same measure for `Cc1ccc2nc(-c3cccc(NC(=O)c4ccc(Br)o4)c3)oc2c1`: 15% (active); for `CCc1ccc(CSc2nc(-c3ccccc3OC)nc3c2Cc2c(CO)cnc(C)c2O3)cc1`: 90% (inactive).
Turning to `COCCCNC(=O)c1oc2c(c1C)-c1nn(Cc3ccccc3Cl)cc1CC2`, the survival is 66% (inactive).
The same measure for `COc1cccc(N2C(=O)C(CC(=O)Nc3cccc(F)c3)N(C(C)C)C2=O)c1` (centres undefined): 94% (inactive); for `CCCCOC(=O)c1ccc(NC(=O)/C(C#N)=C/c2ccc(-c3ccccc3)o2)cc1`: 32% (active); for `COc1cccc(C(=O)Nc2nnc(S(=O)(=O)N3CCCc4ccccc43)s2)c1`: 18% (active).
Regarding `COc1cccc(CNC(=O)CSc2n[nH]c(-c3ccccc3Cl)n2)c1`, the survival is 60% (inactive).
On to `COC(=O)c1ccc(NC(=O)CCS(=O)(=O)c2ccc(Br)cc2)cc1`, for which the survival is 77% (inactive).
For `Cc1cccc(CN2C(=O)c3ccccc3S(=O)(=O)c3ccc(C(=O)NC4CCCCC4)cc32)c1`, the survival was 79% (inactive).
`COc1ccc(-n2nc3ccc(NC(=O)COc4ccc(C)c(C)c4)cc3n2)cc1`: the survival was 56% (inactive).
Regarding `O=C(CSc1nnc(-c2ccccc2F)o1)Nc1cccc(C(F)(F)F)c1`, the survival was 54% (inactive).
Take `O=C(NCCc1ccc(Cl)cc1)c1c2c(nc3ccccc13)C(=O)N(C1CCCCC1)C2`: the survival was 92% (inactive).
In the case of `Cc1nn2c(C)c(C(=O)NCC(C)c3ccccc3)cnc2c1-c1ccccc1` (centres undefined), the survival was 101% (inactive).
Consider `Cc1nn(C(C)C(=O)Nc2ccc(C(C)C)cc2)c(=O)c2c1sc1ccccc12` (centres undefined), for which the survival was 58% (active).
For `CN(C)c1ccc(C(=O)Nc2cccc(-c3nc4cccnc4s3)c2)cc1`, the survival is 49% (inactive).
In the case of `Cc1ccc2c(=O)cc(C(=O)N(Cc3ccc(N(C)C)cc3)C3CCS(=O)(=O)C3)oc2c1` (centres undefined), the survival was 115% (inactive).
Regarding `CSc1ccc(C2c3c(oc4ccc(F)cc4c3=O)C(=O)N2c2ccc(C)cn2)cc1` (centres undefined), the survival was 81% (inactive).
Regarding `CN(C)S(=O)(=O)n1cc(/C=C(\NC(=O)c2ccccc2)C(=O)NCCCn2ccnc2)c2ccccc21`, the survival is 104% (inactive).
As to `Cc1ccc(S(=O)(=O)c2nc(-c3cccc(C)c3)oc2N2CCCCC2)cc1`, the survival was 6% (active).
Turning to `CN1CCN(C(CNC(=O)C(=O)Nc2ccccc2C#N)c2ccc3c(c2)OCO3)CC1` (centres undefined), the survival was 73% (inactive).
